Data reported in PubChem BioAssay AID977607 (Broad Institute, 2014).
About 460 (31%) of roughly 1,500 compounds were called active. About 1% were inconclusive and are not listed.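 How the source made its calls: active means curve reaches 40% activation over neutral controls at an AC40 no higher than the top valid tested concentration; inconclusive means no clear call, values can overlap the other calls; inactive means signal moving opposite to the expected increase, and the rest.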 The list is a sample of the results. Entries with a potency or affinity are not part of this list.

Assay: activators of glucose-dependent insulin secretion, dose response, cell-based, INS-1E, Gaussia luciferase, luminescence, cherry-pick, set 2 (AID 977607);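 further: 0% = median of the plate neutral control wells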
Settings: INS-1E GLuc insulin secretion reporter, 2-3 h, stronger effect = higher value; at 35 µM, 100% = signal doubled over neutral wells unless noted

Max activation, inactive:
O=C1CC(=O)Nc2cc(S(=O)(=O)NCc3cccs3)ccc2N1 -18.8% [at 0.0016 µM, 100% = signal doubled over neutral wells], COc1ccc(CCNS(=O)(=O)c2ccc(Cl)s2)cc1OC 28.1%, COc1ccc(CCN(C)C(=O)CCNS(=O)(=O)c2ccccc2C(F)(F)F)cc1OC -10.8% [at 0.135 µM, 100% = signal doubled over neutral wells], COc1ccc(CCNC(=O)C(=O)NN=C2CCCCCCC2)cc1OC -11.7% [at 0.005 µM, 100% = signal doubled over neutral wells], COc1ccc(CCN=C(N)NS(=O)(=O)c2ccc(C)c(C)c2)cc1OC 23.8% [at 0.0016 µM, 100% = signal doubled over neutral wells], CCOC(=O)c1c(S(=O)(=O)NCCc2ccc(OC)c(OC)c2)c(C)n(C)c1C -18.5% [at 0.135 µM, 100% = signal doubled over neutral wells], COc1ccc(CCNc2ccncn2)cc1OC -13.5% [at 0.0016 µM, 100% = signal doubled over neutral wells], Cc1ccc(NC(=O)[C@@H](Cc2ccccc2)NC(=O)[C@H]2O[C@@H](n3ccc(=O)[nH]c3=O)[C@H](O)[C@@H]2O)cc1C -17.1% [at 0.015 µM, 100% = signal doubled over neutral wells], COc1ccc(NC(=O)C2CCCN2S(=O)(=O)c2ccc3c(c2)CC(C)N3C(C)=O)cc1OC (centres undefined) -19.4% [at 0.005 µM, 100% = signal doubled over neutral wells], COc1cccc(NC(=O)CN(C)C(=O)Cn2[nH]c(=O)c3ccccc3c2=O)c1 -27.7% [at 1.2 µM, 100% = signal doubled over neutral wells], COc1cc2c(cc1OC)C(CSc1ccccc1C(=O)O)=NC(C)(C)C2 30.8%, O=C(NCC1(O)CCCCC1)C1CCC(=O)N(Cc2ccccc2F)C1 (centres undefined) -16.4%, CN(C(=O)COC(=O)c1cccs1)c1ccccc1 -16.8% [at 0.0016 µM, 100% = signal doubled over neutral wells], CCOC(=O)c1sc(NC(C)=O)nc1-c1ccccc1 -16.3% [at 0.046 µM, 100% = signal doubled over neutral wells], O=C(Nc1cccnc1)c1cnn2c(C(F)F)cc(C3CC3)nc12 30.2% [at 11 µM, 100% = signal doubled over neutral wells], Cc1cc(C(F)F)n2ncc(C(=O)NCc3ccc(F)cc3)c2n1 -18% [at 1.2 µM, 100% = signal doubled over neutral wells], COc1ccc(-c2cc(NC=O)c3ncc(-c4ccc(OC)c(OC)c4)n3c2)cc1 90% [at 3.8 µM, 100% = signal doubled over neutral wells], CC(=O)Nc1cc(-c2ccc(N3CCN(C)CC3)cc2)cn2c(-c3cccc(C(=O)N(C)C)c3)cnc12 -24% [at 0.046 µM, 100% = signal doubled over neutral wells], COc1ccc(CNC(=O)CN2C(=O)NC3(CCCCCC3)C2=O)cc1 -13.8% [at 0.005 µM, 100% = signal doubled over neutral wells], CCC(O)c1nc2ccccc2n1CCc1ccccc1 (centres undefined) -18.7% [at 0.005 µM, 100% = signal doubled over neutral wells], CC1Cc2ccccc2N1C(=S)NC(=O)c1cccc(Br)c1 (centres undefined) -15.5% [at 0.005 µM, 100% = signal doubled over neutral wells], CCOC(=O)c1nc2nc(-c3cccs3)cc(C(F)(F)F)n2n1 -16% [at 0.135 µM, 100% = signal doubled over neutral wells], Cc1c(Cc2ccccc2)sc(NC(=O)C(C)(C)C)c1C(N)=O -18.8% [at 0.015 µM, 100% = signal doubled over neutral wells], COc1ccc(/C(C)=N/Nc2ccc(C(=O)O)cc2)cc1OC 24.3%, COc1ccc(C(=O)/C=C2\NCCc3cc(OC)c(OC)cc32)cc1OC 24%, C=CCN1C(=O)c2n[nH]c(COC)c2C1c1ccc(F)cc1 (centres undefined) -25.3% [at 0.015 µM, 100% = signal doubled over neutral wells], Cc1cc(=O)oc2c3c(cc(OCC(=O)NC(C)C)c12)OC(C)(C)CC3 34% [at 0.42 µM, 100% = signal doubled over neutral wells], CC(=O)Nc1ccc(-c2ccnc3c2CC(C)(C(=O)Nc2cccc(OC(F)(F)F)c2)O3)cc1 (centres undefined) -44.4%, Nn1c(-c2ccccc2)cc(-c2ccccc2)cc1=O 27.3%, CNc1nc(OCC#N)nc(N2CCCCC2)n1 25%, COc1ccc(C(=O)N2CCc3cc(OC)c(OC)cc3C2c2ccc(OC)c(OC)c2)cc1OC (centres undefined) 24.4% [at 0.005 µM, 100% = signal doubled over neutral wells], COc1cc2c(cc1OC)CN(C(=O)Cc1ccccc1)CC2 -21.2%, Cc1ccccc1SC1CCN(C(=O)C2CCC(=O)N(C3CC3)C2)CC1 (centres undefined) -25.3%, CCOc1ccc(OCCC(=O)N(CC)CC(=O)NCc2cccs2)cc1 -21% [at 11 µM, 100% = signal doubled over neutral wells], O=C(CC(NC(=O)c1ccccc1)c1ccccc1)Nc1cccc2ccccc12 (centres undefined) -27.5%, Nc1[nH]c(C(=O)c2ccccc2)c(-c2c(F)cccc2F)c1C(=O)c1ccc(Cl)c(Cl)c1 53.9%, C#Cc1cccc(-n2nnc(C(=O)OC)c2-c2ccccc2)c1 -13.8% [at 0.42 µM, 100% = signal doubled over neutral wells], COC(=O)C1=C(C)NC(=S)NC1c1ccc(OC)cc1 (centres undefined) -18.4% [at 0.135 µM, 100% = signal doubled over neutral wells], COc1ccc(CCC(=O)NC2CCC(C)CC2)cc1 (centres undefined) -13.6% [at 0.135 µM, 100% = signal doubled over neutral wells], c1ccc2c(NCC3CCCO3)nc(N3CCCCC3)nc2c1 (centres undefined) -16.1% [at 3.8 µM, 100% = signal doubled over neutral wells], CC1=CC(c2ccccc2)n2nc(NC(=O)CCC(=O)O)nc2N1 (centres undefined) -12.8% [at 1.2 µM, 100% = signal doubled over neutral wells], CC(=O)c1ccc(OCC(=O)N(C2CCCCC2)C2CCS(=O)(=O)C2)cc1 (centres undefined) -11% [at 0.0016 µM, 100% = signal doubled over neutral wells], CCN(Cc1ccccc1)S(=O)(=O)c1ccc(C(=O)Nc2nnc(C)o2)cc1 39.3% [at 3.8 µM, 100% = signal doubled over neutral wells], COc1cc2c(cc1OC)CN(C(=O)CNS(=O)(=O)c1ccc(C)c(C)c1)CC2 13.4% [at 11 µM, 100% = signal doubled over neutral wells], CN(C)CCCN(C(=O)CCOc1ccccc1)c1nc2ccc(F)cc2s1 -14.1% [at 0.015 µM, 100% = signal doubled over neutral wells], COc1ccccc1-c1cnc2c(c1)C(=O)N([C@H](C)CO)C[C@@H](C)[C@@H](CN(C)C(C)=O)O2 35.5% [at 0.015 µM, 100% = signal doubled over neutral wells], O=C(NC1CCCCC1)c1cccnc1Sc1ccccc1 -28.1% [at 0.015 µM, 100% = signal doubled over neutral wells], CCCCc1nc(NCCN)c(C#N)c2c1CSC(C)(C)C2 -17.6% [at 0.046 µM, 100% = signal doubled over neutral wells], O=C(Nc1ccc(Br)cc1)c1cc2ccccn2n1 -31.1% [at 0.42 µM, 100% = signal doubled over neutral wells], O=C(NC(=S)NCC1CCCO1)c1ccc(Cl)cc1Cl (centres undefined) -19.4% [at 0.005 µM, 100% = signal doubled over neutral wells], O=C(OCc1c(-c2ccccc2)ncc2ccccc12)c1cccs1 -36.4% [at 11 µM, 100% = signal doubled over neutral wells], CCc1nc2ccc(C(=O)N(C)CCCN(C)C)cn2c1N(C=O)CCC(C)C -21.2% [at 1.2 µM, 100% = signal doubled over neutral wells], O=C(O)CNS(=O)(=O)c1ccc2c(c1)Cc1cc(S(=O)(=O)NCC(=O)O)ccc1-2 -16.4% [at 0.0016 µM, 100% = signal doubled over neutral wells], Cc1cc(-c2ccc(Br)cc2)n2nc(C)cc2n1 -25.9% [at 0.005 µM, 100% = signal doubled over neutral wells]
